Drawing on PubChem BioAssay (NCI), this text covers growth for 13 molecules.

Compounds without any hit were thinned out: in the full panel of roughly 83,000, 20% have a hit.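 Assay: single dose, 48 h. Readout: percent growth (0 = no net growth; negative = cell death). Active: <10.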 Unmarked numbers belong to inactive results. The source made the active and inactive calls.

Test systems include SR leukemia; RPMI-8226 leukemia; OVCAR-8 ovarian; OVCAR-5 ovarian; OVCAR-4 ovarian; SK-OV-3 ovarian; IGROV1 ovarian; OVCAR-3 ovarian; HS 578T breast; NCI/ADR-RES ovarian.
Assay in all cases: NCI-60 one-dose screen, 48 h (100 = growth as untreated, 0 = no growth, -100 = all killed)
Details in all cases: 10 µM unless noted

As for `N#CCc1ncc(-c2ccc(C(F)(F)F)cc2)c(NC2CCCCCC2)n1`, the growth in the assay with SR leukemia is -23.8% [100 µM] (active); with RPMI-8226 leukemia, -32% [100 µM] (active); in the assay on OVCAR-8 ovarian, 26% [100 µM]; in the assay on OVCAR-5 ovarian, 50.2% [100 µM]; with OVCAR-4 ovarian it was 42.5% [100 µM]; in the assay with SK-OV-3 ovarian, 74.9% [100 µM]. For the same molecule, the growth in the assay with IGROV1 ovarian is 44.9% [100 µM]; in the assay on OVCAR-3 ovarian, -19% [100 µM] (active); in the assay on HS 578T breast, 52.7% [100 µM]; with NCI/ADR-RES ovarian, 28.3% [100 µM].

As to `O=C(CCl)c1ccc2c(c1)CCCC2`, the growth is 7.36% (active) with SR leukemia; 84.6% with RPMI-8226 leukemia; 95.6% in the assay with OVCAR-8 ovarian; 107% in the assay with OVCAR-5 ovarian; 107% with OVCAR-4 ovarian; 110% in the assay on SK-OV-3 ovarian. Also, the growth is 89.2% with IGROV1 ovarian, 114% in the assay on OVCAR-3 ovarian, 94.7% with HS 578T breast and 108% in the assay with NCI/ADR-RES ovarian.

For `COC(=O)c1ccc2[nH]c(O)c(C(=Nc3ccc(N(C)C(=O)CN4CCN(C)CC4)cc3)c3ccc(N)cc3)c2c1`, the growth with SR leukemia is 3.76% (active); with RPMI-8226 leukemia, 84%; in the assay on OVCAR-8 ovarian, 116%; in the assay with OVCAR-5 ovarian, 77.8%; in the assay with OVCAR-4 ovarian, 73.7%; with SK-OV-3 ovarian, 85.6%. In addition, the growth in the assay on IGROV1 ovarian is 46.6%; with OVCAR-3 ovarian, 96.2%; with HS 578T breast, 45.2%; with NCI/ADR-RES ovarian, 113%.

Regarding `CCC(C)(C)c1ccc(OCCCCCCN2CCNCC2)cc1`, the growth in the assay with SR leukemia is -2.78% (active); with RPMI-8226 leukemia it was -16.4% (active); in the assay on OVCAR-8 ovarian, 75.2%; in the assay with OVCAR-5 ovarian it was 91.6%; in the assay on OVCAR-4 ovarian, 70%; in the assay on SK-OV-3 ovarian it was 101%. The growth in the assay with IGROV1 ovarian was 87.3%; with OVCAR-3 ovarian, 69.4%; in the assay with HS 578T breast, 64.2%; in the assay on NCI/ADR-RES ovarian it was 76.4%.

In the case of `COC(=O)CC(=O)C(=O)OC`, the growth with SR leukemia is 93.1%; in the assay with RPMI-8226 leukemia, 101%; with OVCAR-8 ovarian, 105%; in the assay on OVCAR-5 ovarian it was 108%; in the assay with OVCAR-4 ovarian it was 108%; in the assay on SK-OV-3 ovarian, 106%. The growth in the assay with IGROV1 ovarian was 108%; in the assay on OVCAR-3 ovarian, 106%; in the assay on HS 578T breast, 105%; with NCI/ADR-RES ovarian, 106%.

On to `CCCC(=O)NNc1[nH]c(-c2cc(OC)c(OC)c(OC)c2)cc1C(=O)OCC`, for which the growth with SR leukemia is 68.2%; with RPMI-8226 leukemia, 101%; with OVCAR-8 ovarian, 108%; with OVCAR-5 ovarian it was 92.8%; with OVCAR-4 ovarian, 118%; with SK-OV-3 ovarian, 110%. Further, the growth was 22.6% with IGROV1 ovarian, 92.6% in the assay on OVCAR-3 ovarian, 105% with HS 578T breast and 114% in the assay on NCI/ADR-RES ovarian.

`N=c1c2c(=O)n3c(nc2nc2sc4ccc(Cl)cc4n12)-c1ccccc1Sc1ccccc1-3`: the growth is 5.86% (active) in the assay with SR leukemia; 7.72% (active) in the assay with RPMI-8226 leukemia; 19.8% with OVCAR-8 ovarian; 48.2% in the assay with OVCAR-5 ovarian; 0.243% (active) in the assay with OVCAR-4 ovarian; 19.5% in the assay with SK-OV-3 ovarian. Moreover, the growth with IGROV1 ovarian was 2.34% (active); with OVCAR-3 ovarian, 20.9%; in the assay on HS 578T breast, 35.1%; in the assay on NCI/ADR-RES ovarian, 12.3%.

Consider `O=S(=O)(O)c1ccc2c(c1)Sc1cc(S(=O)(=O)O)ccc1O2`, for which the growth with SR leukemia was 107%; with RPMI-8226 leukemia it was 101%; in the assay on OVCAR-8 ovarian it was 104%; in the assay on OVCAR-5 ovarian, 92.1%; in the assay with OVCAR-4 ovarian, 110%; in the assay with SK-OV-3 ovarian, 107%. For the same molecule, the growth was 112% in the assay on IGROV1 ovarian, 122% in the assay with OVCAR-3 ovarian, 110% in the assay on HS 578T breast and 104% with NCI/ADR-RES ovarian.

`Nc1nc2c(c3ncncc13)C(c1cccc(C(F)(F)F)c1)Cc1ncncc1-2` (stereo not given): the growth in the assay on SR leukemia is 32.9%; in the assay with RPMI-8226 leukemia, 26.8%; with OVCAR-8 ovarian, 57.6%; with OVCAR-5 ovarian it was 77.4%; with OVCAR-4 ovarian it was 39.8%; with SK-OV-3 ovarian, 32.9%. The growth in the assay with IGROV1 ovarian is 54.4%; with OVCAR-3 ovarian, 2.43% (active); with HS 578T breast, 18.2%; in the assay on NCI/ADR-RES ovarian, 15.3%.

Turning to `CN(C)CCOC(=O)C(C)(C)C`, the growth is 99.5% with SR leukemia; 106% with RPMI-8226 leukemia; 99.7% in the assay with OVCAR-8 ovarian; 103% with OVCAR-5 ovarian; 111% in the assay with OVCAR-4 ovarian; 112% in the assay with SK-OV-3 ovarian. Moreover, the growth is 106% in the assay on IGROV1 ovarian, 111% in the assay with OVCAR-3 ovarian, 105% in the assay on HS 578T breast and 110% with NCI/ADR-RES ovarian.

`COc1cc(NC(C)CCCN)c2nccc(C)c2c1OC` (stereo not given): the growth in the assay with SR leukemia is 69.4%; in the assay on RPMI-8226 leukemia, 65.7%; in the assay with OVCAR-8 ovarian it was 98.2%; in the assay with OVCAR-5 ovarian, 91.8%; with OVCAR-4 ovarian, 29%; in the assay on SK-OV-3 ovarian it was 96.1%. Further, the growth with IGROV1 ovarian was 92.8%; in the assay on OVCAR-3 ovarian it was 44.4%; in the assay with HS 578T breast it was 87.3%; with NCI/ADR-RES ovarian, 98.2%.

Regarding `O=c1oc2ccc3ccccc3c2cc1-c1ccnc2[nH]c(=S)[nH]c(=O)c12`, the growth in the assay with SR leukemia was 82.7%; with RPMI-8226 leukemia, 89.1%; in the assay on OVCAR-8 ovarian it was 99.8%; with OVCAR-5 ovarian it was 112%; in the assay on OVCAR-4 ovarian, 117%; with SK-OV-3 ovarian, 93.1%. Besides, the growth is 104% in the assay with IGROV1 ovarian, 107% in the assay with OVCAR-3 ovarian, 107% with HS 578T breast and 94.8% in the assay on NCI/ADR-RES ovarian.

In the case of `CCCCN(CCCC)CCCNc1c2c(nc3ccc(Cl)cc13)CCCC2`, the growth in the assay on SR leukemia is 75.8%; in the assay on RPMI-8226 leukemia, 102%; in the assay with OVCAR-8 ovarian, 102%; in the assay with OVCAR-5 ovarian it was 84%; in the assay on OVCAR-4 ovarian, 84.7%; in the assay on SK-OV-3 ovarian, 105%. The growth with IGROV1 ovarian is 79.5%; in the assay with OVCAR-3 ovarian, 88.9%; in the assay with HS 578T breast, 104%; in the assay with NCI/ADR-RES ovarian it was 94.4%.
